# Screens: PubChem, National Center for Advancing Translational Sciences (NCATS)
# Pol eta inh: qHTS for Inhibitors of Polymerase Eta. DNA polymerase eta (Homo sapiens), Q9Y253. recombinant Pol eta, fluorescent DNA replication assay. Potency, µM (series often up to 114 µM), for inactives: at the highest dose activity change, negative = inhibition, hits mostly inhibitors. 1.2% of 390,000 active. AID 588591, 2011; further: on the % scale 0 is the no-effect control and ±100 the full control effect
#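 Fluorescent replication assay: 50 nM final substrate added after a 15 min room-temperature compound preincubation with 10 nM enzyme. Signal taken at 0 min and again at 10 min.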
# POLI inh: qHTS for Inhibitors of Polymerase Iota | AID 588590, 2011 | 1% of 390,000 active | DNA polymerase iota (Homo sapiens), Q9UNA4 | Pol iota fluorescent replication assay, 10 min | Potency, µM (top dose mostly 115 µM), for the others: top-dose activity, negative = inhibition, hits mostly inhibitors
#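 Fluorescent replication assay read twice, at 0 min and 10 min after adding 50 nM (final) substrate. Enzyme (10 nM) and compounds were first incubated 15 min at room temperature; enzyme-free buffer wells were negative controls.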
# Pol beta inh: qHTS Assay for Inhibitors of DNA Polymerase Beta. Potency, µM (series often up to 114 µM), for the others: at the highest dose activity change, negative = inhibition, usual class: inhibitors. Pol beta primer extension/strand displacement, fluorescence kinetic. 1.3% of 340,000 active; further: on the % scale 0 is the no-effect control and ±100 the full control effect
#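 Homogeneous kinetic assay of primer extension and strand displacement by 10 nM Pol beta, preincubated 15 min at room temperature with compound before 50 nM substrate (final) was added. Read at 0 and 10 min; four-parameter Hill fit.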
# WRN helicase inh: qHTS for Inhibitors of WRN Helicase | Bifunctional 3'-5' exonuclease/ATP-dependent helicase WRN (Homo sapiens), Q14191 | Potency, µM (top dose mostly 114 µM), for inactives: at the top dose activity change, negative = inhibition, usual class: inhibitors | WRN helicase unwinding, fluorescent forked duplex, kinetic | 0.46% of 360,000 active | AID 651768, 2012; further: on the % scale 0 is the no-effect control and ±100 the full control effect; nearly all actives have a fitted effect of over 55% in size
#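 Primary qHTS, 1536-well format. 20 nM WRN + compound, 15 min RT; start with 100 nM forked fluorophore/quencher duplex, 2 mM ATP (final); kinetic read ex 525/em 598 nm.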
# Pol kappa inh: qHTS for Inhibitors of Polymerase Kappa | 0.53% of 400,000 active | purified Pol kappa, fluorescent DNA synthesis assay, 10 min | Potency, µM (top dose mostly 107 µM), for inactives: at the highest dose activity, negative = inhibition, actives largely listed as inhibitors | DNA polymerase kappa (Homo sapiens), Q9UBT6; further: on the % scale 0 is the no-effect control and ±100 the full control effect
#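 Here, compound and 10 nM enzyme are combined for 15 min at room temperature; adding 50 nM substrate (final) starts DNA synthesis, tracked by fluorescence at 0 and 10 min against buffer-only wells.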
# FEN1 inh: qHTS Assay for the Inhibitors of Human Flap endonuclease 1 (FEN1); P39748; Recombinant FEN1 flap cleavage, fluorescence, 15 min; Potency, µM (top dose mostly 114 µM), without a hit: top-dose activity change, negative = inhibition, usual class: inhibitors; 0.35% of 390,000 active; further: on the % scale 0 is the no-effect control and ±100 the full control effect; nearly all actives have a fitted effect of over 65% in size
# Target sequence (P39748 whole entry, looked up): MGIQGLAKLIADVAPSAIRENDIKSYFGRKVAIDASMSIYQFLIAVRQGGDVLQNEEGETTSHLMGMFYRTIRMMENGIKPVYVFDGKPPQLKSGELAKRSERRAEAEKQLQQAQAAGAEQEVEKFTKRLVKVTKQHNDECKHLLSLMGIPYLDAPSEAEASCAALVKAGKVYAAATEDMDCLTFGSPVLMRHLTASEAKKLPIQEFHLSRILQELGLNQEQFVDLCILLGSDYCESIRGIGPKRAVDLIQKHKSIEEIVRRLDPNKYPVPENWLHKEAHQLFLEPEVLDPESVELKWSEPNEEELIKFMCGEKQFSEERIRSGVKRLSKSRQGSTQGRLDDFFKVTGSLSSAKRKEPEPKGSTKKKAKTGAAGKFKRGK
#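 Recombinant FEN1 (10 nM) was preincubated with pin-transferred compounds for 15 min at room temperature, then flap DNA substrate (50 nM final) was added. Plates were read at 0 and 15 min, and normalized concentration–response data were fitted to a four-parameter Hill equation.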
# Active calls of the source: *; ? = inconclusive; · = no result given; [ ] = remark or other dose. In the library only some 2.4% were active in any assay of this set; here they are far more common. The call rests on the fitted dose curve; in most records, active means well fitted curve in the direction sought with a large enough effect; inconclusive means small, poorly fitted or top-dose-only effect, or another doubt; inactive means no such curve, though single readings can be large; an effect the other way counts as inactive or inconclusive. Potency means the concentration at half of the fitted maximal effect.
SMILES,Pol eta inh,POLI inh,Pol beta inh,WRN helicase inh,Pol kappa inh,FEN1 inh
CCCc1nc2sc3ccccc3c(=O)c2c(=O)n1Cc1ccco1,?,?,50µM*,-22%,?,-4%
C=C(CC)C(=O)c1ccc(OCC(=O)O)c(Cl)c1Cl,79µM*,10µM*,1%,?,-7%,-14%
CCOc1ccc(C(=O)/C=C/c2cn(CC(O)CN3CCc4ccccc43)c3ccccc23)cc1 (configuration not stated),-15%,-12%,1%,·,-6%,3%
C[C@H](N)CCP(=O)(O)O,·,·,·,·,6%[19.4 µM],·
COc1cc(Nc2nc(SCC(=O)c3ccc(Br)cc3)nc3ccccc23)cc(OC)c1,?,79µM*,?,·,1%[60.1 µM],2%
Cc1c(C(=O)N/N=C/c2ccc(-c3ccccc3[N+](=O)[O-])o2)sc(N)c1C#N,14µM*,56µM*,-6%,?,-12%,10%
CCCN1C(=O)c2[nH]nc(-c3ccccc3O)c2C1c1ccc(OCc2ccccc2)c(OCC)c1 (configuration not stated),-22%,13%,-2%,·,0%,-8%
CCOC(=O)C1=C(c2ccccc2)N=c2s/c(=C\c3ccc(O)cc3)c(=O)n2C1c1cccs1 (configuration not stated),-12%,45µM*,?,?,-29%,?
CC(C)(C)n1ncc2c(=O)n(Cc3cccc(-c4cccs4)c3)cnc21,·,-44%,·,·,-11%,-47%
COc1cccc(NC(=O)Cn2nc(Cc3cccnc3)c3ccccc3c2=O)c1,-15%,15%,7%,5%,-9%,-1%
COc1ccc(Cl)cc1NC(=O)CSc1cn(CC(=O)N2CCCCCC2)c2ccccc12,-7%,?,-1%,·,-38%,-31%
CCOC(=O)C(CC)Sc1ccc2nnc(-c3ccc(F)cc3)n2n1 (configuration not stated),·,4%,·,·,10%,9%
O=C(CCC1N=C2c3ccccc3N=C(SCC(=O)Nc3ccccc3F)N2C1=O)NCc1ccco1 (configuration not stated),-19%,16%,7%,·,9%,-3%
COc1ccccc1C(=O)Nc1ccc(S(=O)(=O)N2CCc3ccccc32)cc1,2%,-2%,5%,-2%,-4%,-12%
c1cc2nc(C34CC5CC(CC(C5)C3)C4)[nH]c2cn1,-16%,23%,-29%,-4%,-13%,-8%
O=[N+]([O-])c1ccc(/C=N/Nc2nc3ccccc3o2)cc1,-1%,-1%,45µM*,-2%,-3%,4%
CCOC(=O)CSc1nnc(CNc2cccc(Cl)c2)n1C,-12%,4%,-5%,3%[57.1 µM],-3%,6%
CN(C(=O)NCc1noc2ccccc12)c1cccc(Cl)c1,-17%,-16%,-2%,·,-23%,12%
CC(C)c1ccc(NC(=O)c2ccc(=O)n(Cc3ccccc3)c2)cc1,-31%,1%,-2%,·,-10%[60.1 µM],-16%
Cc1nn(CCCC(=O)NCc2ccc(F)cc2)c(C)c1[N+](=O)[O-],-21%,12%,?,7%,-6%,7%
Cc1ccccc1CSCC(=O)NNC(=S)NCC1CCCO1 (configuration not stated),-11%,89µM*,?,-25%,-33%,-14%
Cc1cccc(N2CCN(C(=O)C3CCCN(S(=O)(=O)c4cccc5nsnc45)C3)CC2)c1C (configuration not stated),-15%,8%,10%,·,0%,-11%
CC(C)c1ccc(OCC(=O)Nc2cc(-c3ccccc3)no2)cc1,-17%,22%,21%,·,7%,1%
COc1cc(C2NC(=O)NC(c3ccccc3)=C2C(C)=O)cc(Cl)c1OCC(=O)O (configuration not stated),28µM*,37%,1%,8%,-20%,6%
O=C(Nc1ccc(F)c(F)c1)c1cnn2c1NC(=C1CC1)C=C2C(F)(F)F,·,57%,·,·,-11%,12%
SMILES,Pol eta inh,POLI inh,Pol beta inh,WRN helicase inh,Pol kappa inh,FEN1 inh
COc1cccc(-c2cc(C(=O)Nc3cnn(Cc4ccc(F)cc4)c3)no2)c1,-12%,100µM*,37%,-13%,-21%,-3%
COCCn1c(=O)c(-c2cccs2)nc2cnc(N(C)C)nc21,·,·,·,·,1%[60.1 µM],·
O=C(CCc1ccccc1)NNC(=O)c1ccc(NC(=O)c2ccccc2)cc1,?,?,22µM*,-28%,-19%,-8%
COc1cccc(C2C3=C(N=c4s/c(=C\c5ccc(OCC(=O)O)cc5)c(=O)n42)c2ccccc2CC3)c1 (configuration not stated),89µM*,-4%,?,-20%,-16%,-17%
Cc1cc(SCC(=O)NC(=O)NCc2ccco2)nc2ccccc12,-16%,?,0%,-7%,-5%,11%
Nc1ccc(O)c(-c2nc3ccccc3s2)c1,?,?,7.9µM*,-16%,?,-8%
Cc1cccn2c(=O)c3cc(C(=O)NCCc4ccccc4)c(=N)n(Cc4ccco4)c3nc12,-11%,7.9µM*,-17%,-20%[11.6 µM],-35%,-2%
COc1ccc(C(C)NC(=O)CN(c2cc(OC)ccc2OC)S(=O)(=O)c2ccccc2)cc1 (configuration not stated),?,?,20µM*,·,-32%,3%
COc1ccc(/C=N\NC(=O)c2ccc(=O)[nH]n2)cc1O,-10%,32µM*,13µM*,-17%[11.6 µM],?,-7%
COC(=O)c1c(NC(=O)CN2C(=O)NC3(CCC(C)CC3)C2=O)sc2c1CCC2 (configuration not stated),3%,?,·,-1%,-13%,3%
COc1ccc(CCn2c3c(c(=O)[nH]c2=O)C(NC(=O)c2ccccc2)(C(F)(F)F)C(=O)N3)cc1OC (configuration not stated),-2%,14%,27%,·,-5%,0%
CC(=O)N=c1sc2nc3ccccc3nc2n1N(C(C)=O)C(C)=O,-10%,?,4%,7%[11.6 µM],-20%,79µM*
NC(=O)C[C@@H]1NC(=O)[C@H](CCC(=O)O)NC(=O)c2cc([N+](=O)[O-])cc(I)c2OCC[C@@H](C(N)=O)NC1=O,35µM*,-14%,-21%,-15%,?,-6%
Cc1ccc(S(=O)(=O)Cc2ccc(C(=O)NCc3ccc4c(c3)OCO4)o2)cc1,-16%,?,5.6µM*,-11%,?,-18%
CC(C)C1C(=O)N(S(C)(=O)=O)[C@H]2CCN(C(=O)/C=C/CN3CCCCC3)[C@@H]12 (some centres not stated),·,·,·,·,18%[60.1 µM],·
